From PubChem BioAssay
BoNT-F LC inh – blocks Botulinum neurotoxin F light chain protease | Multiplex microsphere protease cleavage assay, flow cytometry | inhibition, % at 10 µM | 360,000 compounds, 0.22% hits; in the data active = inhibition above about 35%, passing the limit was not always enough; inconclusive = no clear call, values can overlap the other calls; note: plate controls were buffer without enzyme for full effect and enzyme alone for no effect
Anthrax LF inh2 – anthrax lethal factor protease inhibition; multiplex microsphere protease cleavage assay, LF; P15917; 360,000 compounds, 0.12% hits; inhibition, % at 10 µM; note: plate controls were buffer without enzyme for full effect and enzyme alone for no effect
BoNT A protease – blocks Botulinum neurotoxin A light chain protease. multiplex microsphere protease substrate cleavage, flow cytometry. inhibition, % at 10 µM. AID 588499. 360,000 compounds, 0.17% hits; note: plate controls were buffer without enzyme for full effect and enzyme alone for no effect
MazF activator – activators of E. coli MazEF toxin-antitoxin RNase | FAM/BHQ RNA-DNA oligo cleavage fluorescence, 5 h | 350,000 compounds, 0.32% hits | activation, % at 20 µM; in the data active = activation above about 50%
Target sequence (P0AE70 whole entry, looked up): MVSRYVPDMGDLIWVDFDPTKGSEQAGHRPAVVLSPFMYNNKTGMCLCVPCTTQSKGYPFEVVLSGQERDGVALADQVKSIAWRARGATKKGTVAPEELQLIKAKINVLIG
Autofluor counter – flagged as autofluorescent in microsphere protease counterscreen | AID 624483 | 360,000 compounds, 3.1% hits | fluorescence intensity (test concentration not listed) | compound autofluorescence counterscreen, microsphere flow cytometry; hits give high values; in the data active = fluorescence intensity above about 16000; inconclusive = no clear call, values can overlap the other calls
* = called active by the depositor; ? = inconclusive; / = no result shown. Most compounds without a hit are left out; they make up all but 3.6% or so of the library. Cut-off read from the data, not from the text of the source, unless noted: active = inhibition above about 30%; inconclusive = no clear call, values can overlap the other calls; inactive = below that.

SMILES	BoNT-F LC inh	Anthrax LF inh2	BoNT A protease	MazF activator	Autofluor counter
Cc1cccc(S(=O)(=O)Nc2ccc(-c3ccc4nncn4n3)cc2)c1	4.3	-0.9	1.5	5.3	5093
O=C(CCCCCNC(=O)N1CCn2c1nc1ccccc12)NCc1ccccc1	11.3	-0.9	0.1	-4.2	4414
NC(=O)c1nnsc1-c1ccco1	4.6	-0.4	-0.2	4.6	3483
Cc1cc(C)c(C#N)c(SCc2ccc(C(=O)O)cc2)n1	?	31.6*	0.4	-15.7	3101
CCOC(=O)C1=C(C(F)(F)F)Nc2ncnn2C1c1ccc(OC)c(OC)c1OC (centres undefined)	-5.0	-1.1	-0.5	0.3	2478
CSc1nnc([C@@H](N)Cc2c[nH]c3ccccc23)o1	0.1	0.2	0.8	8.9	3260
CC1CC(C)C(=O)C(C(CC2CC(=O)NC(=O)C2)OC(=O)CC(=O)c2ccccc2)C1 (centres undefined)	-3.3	-2.0	-0.9	-0.3	3709
COc1cc2c3nnc(-c4ccc(F)cc4)c-3cn(Cc3ccc(F)cc3)c2cc1OC	-3.5	-0.1	1.9	117.9*	6354
COc1ccc(OC)c(-n2c(O)c(/C=C3\C=Nc4ccccc43)c(=O)[nH]c2=O)c1	-23.2	-0.2	-0.9	-33.5	3837
COC(=O)c1[nH]c2ccc(C)cc2c1NC(=O)CCN1CCN(Cc2ccc3c(c2)OCO3)CC1	-0.2	-4.3	0.1	-3.1	22086*
COCCCN1C(=O)C(CC(=O)NCc2ccco2)CC(C(=O)N(C(C)C)C(C)C)=C1C (centres undefined)	-6.0	-3.4	0.7	/	5808
CC(C)=CCC/C(C)=C/CNC(=O)C[C@H]1C[C@H](C(=O)N2CCCCC2)[C@@]2(C)c3[nH]c4cc(CCC(=O)N(C)C)ccc4c3CCN2C1=O	5.1	-7.3	0.1	15.4	3468
COc1ccc(CCNC(=O)c2cc(-c3ccccc3)c(N3CCOCC3)s2)c(OC)c1OC	-1.2	-2.5	0.5	7.0	5552
CCOc1ccc(C2=Nn3c(nnc3-c3cccnc3)SC2)cc1	-2.7	-0.6	?	6.2	20067*
Cc1ccc(S(=O)(=O)CC(C)(O)C(=O)Nc2cccc(C(F)(F)F)c2)cc1 (centres undefined)	5.8	0.5	0.8	6.4	7746
O=C(c1cnn2c(C(F)(F)F)cc(-c3ccc(Br)cc3)nc12)N1CCOCC1	-0.8	-2.5	-0.2	-2.8	2901
C=C(C)c1ccc(C(C)(C)NC(=O)NCc2ccco2)cc1	-11.4	-2.9	-0.2	9.6	2224
c1ccc(-c2nc(-n3ccnc3)nc(-n3ccnc3)n2)cc1	-2.6	-12.8	0.3	13.3	5287
CCCCC(=O)Nc1ccc(C(=O)Nc2ccc(OC)cc2[N+](=O)[O-])cc1	-1.0	-2.4	0.1	742.7*	2096
Cc1ccc(C)c(N2CCN(C(=O)CCCn3c(=S)[nH]c4cc5c(cc4c3=O)OCO5)CC2)c1	-8.5	0.3	-2.8	-10.4	17273*
Cc1cc(C)n(CC(O)COCc2ccco2)n1 (centres undefined)	-1.5	-2.1	?	2.1	23131*
CNC(=S)NNC(=O)c1cccn(Cc2cccc(Cl)c2)c1=O	-3.0	-0.2	-1.6	-3.2	24235*
S=C1NC2=C(C(c3ccc(Br)cc3)N1)N1CCC2CC1 (centres undefined)	0.0	1.1	-0.8	-12.6	3547
O=C(O)CSCC(=O)Nc1ccccc1	-2.2	-1.3	-2.0	-13.6	16554*
CC1(C)CC(NC(=O)C23CCC(C)(C(=O)C2=O)C3(C)C)CC(C)(C)N1 (centres undefined)	-3.1	4.9	-0.3	2.3	4471
SMILES	BoNT-F LC inh	Anthrax LF inh2	BoNT A protease	MazF activator	Autofluor counter
CCOc1ccc(-n2c(O)c(/C=C3\C=Nc4ccccc43)c(=O)[nH]c2=O)cc1	21.0	-9.1	2.6	120.0*	4684
CS(=O)(=O)c1ccc(N2CCN(C3CC(=O)NC3=O)CC2)cc1 (centres undefined)	-4.1	-0.9	-0.4	0.7	2732
Cc1ccc(C(=O)CSc2nnc(-c3ccccc3)n2-c2ccccc2)o1	1.4	-0.4	?	3.5	20254*
O=C(NCc1ccccc1Cl)c1ccc(Cn2cc(C(F)(F)F)ccc2=O)cc1	-5.7	-0.6	-2.9	4.5	17060*
Cc1cc2ncn(-c3ncnc4scc(-c5ccccc5)c34)c2cc1C	-4.8	-0.1	?	2.4	24244*
Cc1ccc(NC(=O)N2CCC(=O)N2)cc1	-5.1	-7.8	-3.4	0.5	23674*
Cc1cccc2nc(Cn3c(=O)n(CCC(=O)NCc4ccco4)c(=O)c4sccc43)cc(=O)n12	8.6	-2.5	9.9	-0.6	20173*
COc1ccc(NC(=O)c2ccccc2C)c(OC)c1	1.9	-2.2	-1.1	0.7	16437*
COc1ccc(CN2C(=O)c3ccccc3C2c2nnnn2Cc2ccccc2)cc1OC (centres undefined)	2.0	3.0	0.4	/	5622
Cc1ccc(Oc2ncc(CN3CCOCC3)s2)cc1	5.1	-3.2	0.5	-0.8	5694
Cn1c(=O)c(=O)n(C)c2cc(S(=O)(=O)N3CCCCC3)ccc21	-1.4	-1.0	0.2	7.0	23051*
COc1ccc(-c2nc(-c3ccncc3)no2)cc1	2.9	7.4	-0.9	90.9*	3887
COc1cc(C(O)P(=O)(OC2CCCCC2)c2ccc(N(C)C)cc2)cc(OC)c1OC (centres undefined)	-4.1	-3.2	-1.6	6.1	16951*
CC1CC(C)(C)CC2(C1)NC(=O)N(CC(=O)N1CCN(Cc3ccc(C#N)cc3)CC1)C2=O (centres undefined)	8.9	-4.1	5.3	0.7	4254
O=C(c1ccccc1)N1CCN(Cc2ccccc2C(F)(F)F)CC1	-3.7	-3.4	-0.7	7.5	4178
CCCNS(=O)(=O)c1ccc(NC(=O)c2cccnc2)cc1	1.2	-0.3	0.5	4.5	20443*
CC(=O)Nc1cnn(Cc2ccc(Br)cc2)c1	-3.3	-2.2	-2.9	-1.3	24279*
Cc1nn(C)cc1S(=O)(=O)Nc1cccc(Cl)c1	0.0	-2.1	-0.3	5.6	5108
O=C(Nc1cccnc1)Nc1ccc(Br)cc1Cl	-2.0	-3.3	-0.5	3.9	16594*
Cc1ccc(N2CC(C(=O)Nc3nnc(C(C)C)s3)CC2=O)cc1 (centres undefined)	1.6	2.3	1.2	8.7	22336*
COc1ccc(/C=N/NC(=O)COc2cccc3cccnc23)cc1OC	-6.1	-0.3	-1.1	37.4	4711
COc1ccc(/C=N/NC(=O)c2cccc(S(=O)(=O)N3CCCC3)c2)cc1O	/	/	/	12.4	/
COc1ccccc1-c1nnc(SCC(=O)Nc2ccc(Cl)cc2Cl)o1	-0.7	-13.4	0.0	4.5	9273
O=C(CCCN1C(=O)CCC1=O)Nc1ccccc1F	4.0	2.0	3.6	-2.3	22328*
O=c1[nH]c2cc3c(cc2cc1C(c1nnnn1C1CCCC1)N1CCSCC1)OCCO3 (centres undefined)	-0.5	-4.3	0.3	6.2	8220
Cc1nn(C(=O)c2cccnc2)c(C)c1C	-0.5	-2.2	0.2	-5.7	20525*
CCn1c(SCC(=O)OC)nnc1-c1ccc(C)cc1	-1.6	3.7	-1.3	-7.8	4594
